Only some compounds are listed: those with a hit (about 3.7% of all), similar ones and a draw of the others.
ANO1 block = TMEM16A chloride channel inhibitors, primary screen, cell-based, HTS. HEK293 TMEM16A/YFP iodide influx fluorescence, ionomycin. 1.2% of 310,000 active. normalized B-score (activity score, 25-100; higher = stronger inhibition) at 10 µM. AID 588511, 2011;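 active means ratio plate-corrected score three or more library SD toward inhibition, starting fluorescence score within five deviations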;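 further: score derived from kinetic fluorescence span divided by baseline fluorescence per well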
GPR7 antag = GPR7 receptor antagonists, primary screen, cell-based, fluorescence, single concentration; inhibition, % at 4.4 µM; 1.1% of 290,000 active; Neuropeptides B/W receptor type 1 (Homo sapiens), P48145; GPR7-expressing cells, fluorescence antagonist assay; in the data active means inhibition above about 16%, passing the limit was not always enough;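 further: cells stimulated with the agonist NPW; 0% = agonist with vehicle and 100% = vehicle without agonist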
Kir21 block = inhibitors of mouse Kir2.1 inward-rectifier potassium channel; Inward rectifier potassium channel 2 (Mus musculus), P35561; HEK293-Kir2.1, FluxOR thallium flux fluorescence; stronger effect = lower value; B-score at 10 µM; 0.85% of 310,000 active;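 active means fluorescence ratio B-score at or below minus 3 SD of library scores, with starting-brightness B-score within 2 SD, cut at about -4.2 in these data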;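 further: channel flux triggered by added potassium and thallium sulfate stimulus; B-score of peak minus minimum fluorescence over baseline after thallium stimulus; more negative B-score means stronger Kir2.1 block with less thallium influx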
Target sequence (P35561 whole entry, looked up): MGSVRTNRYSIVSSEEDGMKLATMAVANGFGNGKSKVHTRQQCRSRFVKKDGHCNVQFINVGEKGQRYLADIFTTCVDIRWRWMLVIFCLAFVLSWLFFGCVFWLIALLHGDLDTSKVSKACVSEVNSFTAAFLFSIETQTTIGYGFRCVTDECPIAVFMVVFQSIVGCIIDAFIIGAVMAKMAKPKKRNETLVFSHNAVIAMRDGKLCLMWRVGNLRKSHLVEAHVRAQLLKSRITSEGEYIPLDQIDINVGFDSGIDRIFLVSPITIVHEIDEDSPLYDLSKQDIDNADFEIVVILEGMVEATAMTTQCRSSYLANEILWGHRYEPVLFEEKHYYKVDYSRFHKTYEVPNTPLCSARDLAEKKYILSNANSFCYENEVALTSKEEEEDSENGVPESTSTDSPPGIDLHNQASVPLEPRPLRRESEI
ANO1 activ = TMEM16A chloride channel activators or potentiators, primary screen, cell-based, HTS | 0.3% of 340,000 active | AID 623877, 2012 | HEK293 TMEM16A/YFP-H148Q/I152L, iodide quench fluorescence; stronger effect = lower value | B-score at 10 µM;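 active means fluorescence-ratio B-score plate-corrected deviation score at least 3 library SD below zero, with starting fluorescence score within 5 deviations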;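 further: channel opened by trigger with iodide after compound preincubation; score built on the fluorescence ratio of max minus min over baseline; more negative score means more quench and so TMEM16A activation or potentiation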
CHT PAM = CHT positive allosteric modulators, primary screen, cell-based, membrane potential dye, choline EC20 | AID 488977, 2010 | CHT-expressing cells; stronger effect = higher value; LV-AA mutant CHT in HEK293 cells | B-score at 10 µM | 0.49% of 310,000 active;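 active means initial fluorescence not abnormally high and integrated response B-score, plate-corrected, over 3 SD above library mean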
CHT inh = inhibitors of human choline transporter CHT; 0.86% of 310,000 active; High affinity choline transporter 1 (Homo sapiens), Q9GZV3; B-score at 10 µM; CHT-expressing cells, membrane potential dye, choline response; stronger effect = lower value;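 active means B-score over 3 SD under the library average, and starting fluorescence ratio not unusually high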;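 further: choline stimulus applied at its EC90 after an EC20 pre-addition; B-score computed on integrated fluorescence ratio after choline addition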
TMEM16A reconf = TMEM16A chloride channel inhibitors, confirmation, cell-based, re-confirmation; 39% of 2,300 active; inhibition, % at 10 µM; HEK293 TMEM16A/YFP-H148Q, iodide quench fluorescence; ionomycin added to raise cell calcium; shares compounds with ANO1 block; AID 652189, 2013;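 active means mean duplicate percent inhibition, scaled so buffer wells are 0 and the reference blocker 100, over three buffer SD above buffer mean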
TMEM16A Ca cntr = calcium mobilization in TMEM16A/YFP HEK293 cells, confirmation, counter-screen for TMEM16A inhibitor project; shares compounds with ANO1 block; Fluo4 calcium mobilization; calcium response (% of ionomycin), % at 10 µM; 2% of 2,300 active; AID 652231, 2013;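 active means duplicate-averaged calcium signal over 20% of the ionomycin maximum, relative to buffer baseline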;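 further: each well's signal is peak minus trough fluorescence divided by its pre-addition baseline; 0% = buffer wells and 100% = ionomycin wells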
YFP-HEK293 quench = iodide YFP quench changes in parental YFP-HEK293, counter-screen for TMEM16A inhibitor project, cell-based. shares compounds with ANO1 block. ionomycin. YFP ratio F(max-min)/F0 at 10 µM. 2,300 tested, under 10 active. AID 652233, 2013;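 active means yellow fluorescent protein signal ratio exceeding the buffer control mean by over 5 SD of those controls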;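 further: ratio is mean of duplicate wells from kinetic YFP trace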
ClC-1 rat inh = ClC-1 chloride channel inhibition, selectivity assay for TMEM16A inhibitor project, cell-based, voltage-dependent ClC-1 | shares compounds with ANO1 block | AID 652236, 2013 | ratio percent, % at 10 µM | 2,300 tested, under 10 active | CHO ClC-1-YFP, iodide influx fluorescence quench; iodide control reads 0, buffer control 100;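 active means duplicate-mean ratio percent above the mean of iodide-only control wells, which defines zero, plus 5 of their SD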;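 further: higher percent means stronger block of ClC-1 iodide influx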
Active calls of the source: *; i = inactive; x = not tested or not shown.

SMILES	ANO1 block	GPR7 antag	Kir21 block	ANO1 activ	CHT PAM	CHT inh	TMEM16A reconf	TMEM16A Ca cntr	YFP-HEK293 quench	ClC-1 rat inh
O=S(=O)(Nc1ccon1)c1ccc(F)c(F)c1	i	-13	2.3	i	i	i	x	x	x	x
COc1ccccc1CC(=O)c1ccccc1OC	x	x	x	i	x	x	x	x	x	x
O=C(Cn1[nH]c(=O)c2ccccc2c1=O)OCC(=O)N(Cc1ccccc1)Cc1ccccc1	100*	-2	-0.09	i	i	i	i	24%*	-0.9	-14
COc1cc(C)c(C(=O)Oc2cc(C)c(C(=O)O)c(O)c2)c(O)c1	100*	x	2.8	i	i	i	18%*	i	-0.94	-8
CCOC(=O)CCSc1nc(C(C)(C)C)cc(C(F)(F)F)c1C#N	100*	-7	0	i	i	i	i	i	-1.2	-6
COC(=O)c1cc(NC(=O)C(C)c2ccc(CC(C)C)cc2)ccc1O (stereo unspecified)	25*	-2	-0.62	i	i	i	22%*	i	-0.94	-9
CSc1ccc(-c2nc(CSCC(=O)N3CCOCC3)c(C)o2)cc1	25*	-11	-0.13	i	i	i	28%*	i	-1.1	-14
Cc1ccc(C)c(NC(=O)C2CCCN2S(=O)(=O)c2ccc3c(c2)n(C)c(=O)c(=O)n3C)c1 (stereo unspecified)	i	-15	-0.57	i	i	i	x	x	x	x
N#C/C(=N\Nc1ccccc1Cl)C(=O)c1ccccc1	100*	-14	0.71	i	i	i	i	i	-0.83	-16
CCOC(=O)c1cnc2ccc(OC)cc2c1Nc1ccc2c(c1)OCCO2	100*	11	0.83	i	i	i	i	i	-1.1	-14
CCC(Oc1ccccc1)C(=O)Nc1nnc(C)s1 (stereo unspecified)	i	-4	1.5	i	i	i	x	x	x	x
O=C(Cc1ccccc1)NNS(=O)(=O)c1ccccc1[N+](=O)[O-]	i	-13	1.4	i	i	i	x	x	x	x
O=C(COc1ccccc1[N+](=O)[O-])N1CCN(c2ccccn2)CC1	i	x	0.01	i	i	i	x	x	x	x
CC1=NN(c2ccccc2)C(=O)/C1=C/c1cccs1	i	8	-0.33	i	i	i	x	x	x	x
COc1ccc(N2C3=C(CC4=C2CCCC4=O)C(=O)CCC3)cc1	i	1	-1.2	i	i	i	x	x	x	x
O=C(OCc1ccccn1)c1ccc(COc2ccc3ccccc3c2)o1	25*	-1	0.05	i	i	i	32%*	i	-1.1	-2
O=C(COC(=O)C1CCN(S(=O)(=O)c2ccccc2)CC1)NCCc1ccccc1	x	x	x	i	x	x	x	x	x	x
COc1ccccc1C1CCN(c2ccc(CO)cc2[N+](=O)[O-])CC1	25*	-11	-0.28	i	i	i	i	i	-1.1	-16
CCCCCCCSc1ncnc2[nH]ncc12	x	x	x	i	x	x	x	x	x	x
Cc1cc(C)c(S(=O)(=O)Nc2ccc3c4c(cccc24)CC3)c(C)c1	100*	-3	-0.22	i	i	i	i	i	-1.1	-10
S=C(NCC1CCCO1)Nc1ccc(Nc2ccccc2)cc1 (stereo unspecified)	100*	-15	0	i	i	i	i	i	-0.84	-8
CCn1c(SCc2nc(-c3cccs3)no2)nnc1-c1c[nH]c2ccccc12	i	14	-2.3	i	i	i	x	x	x	x
Cc1ccc(CNC(=O)CC(C)S(=O)(=O)c2ccc3c(c2)NC(=O)C(C)S3)cc1 (stereo unspecified)	25*	-8	0.03	i	i	i	22%*	i	-0.95	-8
O=C(NCCOc1nc(N2CCOCC2)nc(N2CCOCC2)n1)Nc1ccccc1	i	4	-0.37	i	i	i	x	x	x	x
O=C(NCc1ccco1)c1ccccc1NS(=O)(=O)c1ccc(Br)s1	100*	-8	-1.2	i	i	i	i	i	-0.82	-22
SMILES	ANO1 block	GPR7 antag	Kir21 block	ANO1 activ	CHT PAM	CHT inh	TMEM16A reconf	TMEM16A Ca cntr	YFP-HEK293 quench	ClC-1 rat inh
CC(=O)c1c(C)[nH]c(C(=O)CSc2nc3ccc(C)cc3[nH]2)c1C	i	-8	0.66	i	i	i	i	i	-0.82	-1
CS(=O)(=O)c1ccc(C(=O)Nc2ccc(N3CCOCC3)cc2)c(Cl)c1	i	-5	-0.19	i	i	i	x	x	x	x
Nc1c2ccccc2nc2ccccc12	i	-15	0.95	i	i	i	x	x	x	x
O=C(CCc1nnc(COc2ccccc2)o1)NCc1ccccc1C(F)(F)F	i	1	-0.03	i	i	i	x	x	x	x
COCCNC(=O)c1c(NC(=O)c2nc(SC)ncc2Cl)sc2c1CCCC2	i	-9	-0.32	i	i	i	24%*	i	-0.78	6
COC(=O)CN1C(=O)C(C)=C(c2ccc(C)cc2)S1(=O)=O	i	-10	1.3	i	i	i	x	x	x	x

Bioassay records deposited in PubChem BioAssay by several laboratories.
